# Screens from PubChem.
# A selection: hits, their analogues and other compounds. The true share with any hit is near 3.6%.
# mHTT CaM bind = disrupts binding of mutant huntingtin to calmodulin; P42858; AlphaScreen His-mHTT/GST-CaM binding, luminescence; inhibition, % at 15 µM; 190,000 compounds, 3.6% hits; AID 1671202;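 further: 0% = both proteins with DMSO and 100% = one protein alone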
# Target sequence (P42858 whole entry, looked up, stated change not applied): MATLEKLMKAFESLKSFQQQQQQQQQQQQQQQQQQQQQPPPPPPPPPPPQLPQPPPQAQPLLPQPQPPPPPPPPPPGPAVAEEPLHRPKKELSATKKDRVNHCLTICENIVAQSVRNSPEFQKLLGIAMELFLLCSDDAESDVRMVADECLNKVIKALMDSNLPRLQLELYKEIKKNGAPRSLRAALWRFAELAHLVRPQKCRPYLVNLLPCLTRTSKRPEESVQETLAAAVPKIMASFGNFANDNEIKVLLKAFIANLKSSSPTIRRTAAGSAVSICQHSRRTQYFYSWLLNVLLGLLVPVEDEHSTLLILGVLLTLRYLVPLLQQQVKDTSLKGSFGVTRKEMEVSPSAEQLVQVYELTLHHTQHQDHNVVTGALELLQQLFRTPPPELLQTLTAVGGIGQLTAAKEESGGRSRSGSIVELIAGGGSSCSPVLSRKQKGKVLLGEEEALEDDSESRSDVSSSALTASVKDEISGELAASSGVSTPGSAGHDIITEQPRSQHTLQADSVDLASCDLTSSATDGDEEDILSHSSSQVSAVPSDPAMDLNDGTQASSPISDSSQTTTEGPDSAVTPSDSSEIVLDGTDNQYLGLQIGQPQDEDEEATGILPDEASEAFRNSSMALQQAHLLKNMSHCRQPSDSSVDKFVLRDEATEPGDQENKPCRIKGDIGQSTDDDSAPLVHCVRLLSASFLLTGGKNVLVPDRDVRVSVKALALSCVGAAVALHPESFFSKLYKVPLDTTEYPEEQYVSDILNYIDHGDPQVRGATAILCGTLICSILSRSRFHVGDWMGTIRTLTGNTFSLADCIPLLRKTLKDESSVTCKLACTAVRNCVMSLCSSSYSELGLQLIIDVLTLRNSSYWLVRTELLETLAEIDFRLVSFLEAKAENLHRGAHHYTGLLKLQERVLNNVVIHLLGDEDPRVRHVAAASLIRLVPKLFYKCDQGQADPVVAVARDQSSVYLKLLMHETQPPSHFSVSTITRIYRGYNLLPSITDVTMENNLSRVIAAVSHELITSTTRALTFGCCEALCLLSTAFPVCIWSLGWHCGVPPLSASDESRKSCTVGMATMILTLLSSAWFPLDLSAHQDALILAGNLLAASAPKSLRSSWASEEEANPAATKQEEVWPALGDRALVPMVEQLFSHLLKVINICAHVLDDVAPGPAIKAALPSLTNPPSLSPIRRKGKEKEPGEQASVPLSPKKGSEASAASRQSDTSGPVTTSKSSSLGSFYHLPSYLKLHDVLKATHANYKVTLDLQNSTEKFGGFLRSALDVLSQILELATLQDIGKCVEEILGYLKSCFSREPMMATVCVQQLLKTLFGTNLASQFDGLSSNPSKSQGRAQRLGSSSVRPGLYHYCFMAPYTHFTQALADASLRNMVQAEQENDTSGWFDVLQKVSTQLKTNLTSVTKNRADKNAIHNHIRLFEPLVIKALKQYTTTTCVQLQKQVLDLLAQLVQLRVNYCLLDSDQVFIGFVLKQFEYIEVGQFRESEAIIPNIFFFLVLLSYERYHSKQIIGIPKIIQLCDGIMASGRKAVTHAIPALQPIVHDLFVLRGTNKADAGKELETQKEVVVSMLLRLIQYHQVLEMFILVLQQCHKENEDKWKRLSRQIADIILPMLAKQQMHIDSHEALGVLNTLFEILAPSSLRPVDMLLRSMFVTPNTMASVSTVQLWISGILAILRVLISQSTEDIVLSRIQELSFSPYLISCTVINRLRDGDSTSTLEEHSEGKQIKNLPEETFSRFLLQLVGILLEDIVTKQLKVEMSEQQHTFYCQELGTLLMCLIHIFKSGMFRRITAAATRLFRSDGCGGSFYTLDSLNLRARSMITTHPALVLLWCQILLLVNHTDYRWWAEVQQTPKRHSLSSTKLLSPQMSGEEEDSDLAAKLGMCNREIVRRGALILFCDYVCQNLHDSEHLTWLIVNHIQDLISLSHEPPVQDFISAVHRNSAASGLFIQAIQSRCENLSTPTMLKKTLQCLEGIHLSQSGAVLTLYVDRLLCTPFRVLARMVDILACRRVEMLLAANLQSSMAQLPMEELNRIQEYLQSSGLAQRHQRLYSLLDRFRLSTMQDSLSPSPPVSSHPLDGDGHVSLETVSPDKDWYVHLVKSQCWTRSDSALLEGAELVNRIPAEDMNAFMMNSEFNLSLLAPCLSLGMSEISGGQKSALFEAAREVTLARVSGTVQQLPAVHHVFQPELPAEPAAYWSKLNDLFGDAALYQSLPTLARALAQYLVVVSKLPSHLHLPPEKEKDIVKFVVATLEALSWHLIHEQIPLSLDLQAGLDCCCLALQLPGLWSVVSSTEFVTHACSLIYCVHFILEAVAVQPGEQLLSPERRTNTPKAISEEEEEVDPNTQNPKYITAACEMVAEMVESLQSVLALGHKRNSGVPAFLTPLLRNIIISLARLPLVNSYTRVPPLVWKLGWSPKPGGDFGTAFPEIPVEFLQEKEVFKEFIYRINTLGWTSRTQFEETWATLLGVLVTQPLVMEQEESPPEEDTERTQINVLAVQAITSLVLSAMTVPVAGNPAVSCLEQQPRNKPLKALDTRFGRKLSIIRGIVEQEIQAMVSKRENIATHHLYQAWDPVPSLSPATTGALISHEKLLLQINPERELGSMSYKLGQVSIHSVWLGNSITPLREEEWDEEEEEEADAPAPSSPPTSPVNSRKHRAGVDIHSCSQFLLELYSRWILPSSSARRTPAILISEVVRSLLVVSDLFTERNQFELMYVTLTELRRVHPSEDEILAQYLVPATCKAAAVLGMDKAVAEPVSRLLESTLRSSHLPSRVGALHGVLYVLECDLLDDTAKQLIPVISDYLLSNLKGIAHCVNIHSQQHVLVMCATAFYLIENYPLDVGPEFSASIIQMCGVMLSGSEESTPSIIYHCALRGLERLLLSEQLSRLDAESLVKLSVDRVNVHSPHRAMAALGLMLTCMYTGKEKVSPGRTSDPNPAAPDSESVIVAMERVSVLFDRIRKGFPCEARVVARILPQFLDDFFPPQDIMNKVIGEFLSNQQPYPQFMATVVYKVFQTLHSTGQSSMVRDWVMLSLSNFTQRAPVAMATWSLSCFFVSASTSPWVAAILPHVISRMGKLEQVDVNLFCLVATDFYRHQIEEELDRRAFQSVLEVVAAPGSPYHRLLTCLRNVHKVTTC
# Pf apPOL inh = Pf-apPOL DNA polymerase inhibition. Recombinant Pf-apPOL, molecular beacon fluorescence, 1.5 h. inhibition, % at 10 µM. 210,000 compounds, 0.25% hits
# * hit, by the source's call; . = no result shown; ! = a repeat was not active. No stated cut-off is given here; in the data, active means inhibition above about 50%; inactive means the rest.
SMILES,mHTT CaM bind,Pf apPOL inh
O=C1CC(c2ccco2)CC2=C1C(c1ccc(Cl)cc1)C1=C(N2)c2ccccc2C1=O (stereo not drawn),64.0*,-3.2
Fc1ccc2c(c1)C1OCCC1C(c1ccccc1)N2 (stereo not drawn),0.6,.
COc1cc(OC)cc(-n2nc(C(=O)Nc3ccc(F)c(Cl)c3)c3ccccc3c2=O)c1,2.0,5.0
COC(=O)c1ccc(-c2noc(-c3ncn4c3COC(c3ccccc3Cl)C4)n2)cc1 (stereo not drawn),25.5,2.2
CC1C(=O)N(Cc2cn(Cc3ccco3)nn2)CCS(=O)(=O)N1Cc1ccc(-c2cccnc2)cc1 (stereo not drawn),6.6,-3.4
CCOCCCNC(=O)N1CCC2(CC1)c1cccn1-c1ccc(C)cc1N2CC,92.9*,3.7
COCCn1c(=N)c(C(=O)NC(C)c2ccccc2)cc2c(=O)n3ccccc3nc21 (stereo not drawn),5.0,-10.9
Cc1cccc(OCC(=O)N2CCC(c3nc(C(=O)N4CCCC4)c(C)o3)CC2)c1,3.1,0.9
CCN(CC)CCC(c1ccc(N(C)C)cc1)c1c(OC)cc(OC)c2c(-c3ccccc3)cc(=O)oc12 (stereo not drawn),100.2*,-6.0
CSc1ccc(C=Nc2ccccn2)cc1,0.2,.
CCC(C)NC(=O)c1cnc(-c2ccc(F)cc2)nc1N1CCCC1 (stereo not drawn),-5.5,-1.9
Cc1cccc(CN2CCCC(C(=O)N3CCCCCC3)C2)c1 (stereo not drawn),1.1,-2.1
c1ccc(-c2onc3ccc(C4OCCO4)cc23)cc1,-3.0,5.6
O=C(C=Cc1cc2ccccc2o1)c1cc(Cl)ccc1O,19.7,-10.7
COc1cc(OC)c2c(-c3cccc(-c4cccc(C)c4)c3)cc(=O)oc2c1,-5.9,-7.5
Cc1ccc(C)c(N2CCN(C(=O)CCCN3C(=O)CCn4nc(C)cc43)CC2)c1,26.8,-2.9
CN(C)c1ccc(CC2C(=O)Nc3ccccc32)cc1 (stereo not drawn),.,5.7
O=C(c1ccnc(N2CCNC(c3ccccc3)C2)c1)N1CCN(c2ncccn2)CC1 (stereo not drawn),-1.3,-0.9
COc1cccc(C(=O)NCCCc2ccc(N(C)C)cc2)c1OC,20.6,5.1
CC(C)Oc1ccc(CN2CCc3nc(Nc4ccc5c(c4)OCCO5)ncc3C2)cc1,71.8*,-3.5
Cc1cccc(-n2nc3c(c2NC(=O)c2ccc(Br)o2)CSC3)c1,64.0*,-9.5
Cc1cc2c(cc1C)N[C@]1(C[C@H]3CCC(=O)N4CC[C@@H](C1)[C@@H]34)C(=Nc1ccccc1C)N2,48.5,-4.7
COc1cc(OC)c(OC)cc1C=C1Oc2c(ccc(O)c2CN2CCCC(C)C2)C1=O (stereo not drawn),51.3*,-1.3
O=C(NCCCN1CCCCC1)C1CCCN(c2ccc(N3CCOCC3)nn2)C1 (stereo not drawn),2.7,-7.5
COc1cccc(C2C3=C(Nc4c2c(=O)n(C)c(=O)n4C)c2ccccc2C3=O)c1 (stereo not drawn),5.0,1.4
SMILES,mHTT CaM bind,Pf apPOL inh
C=CCSc1nnc2c(n1)OC(c1ccc(F)cc1)N(C(C)=O)c1ccccc1-2 (stereo not drawn),28.0,-13.2
NS(=O)(=O)c1ccc2c(c1)C1C=CCC1C(c1ccc(Br)cc1)N2 (stereo not drawn),83.8*,3.2
O=C(CSc1cn(Cc2ccc(F)cc2)c2ccccc12)N1CCOCC1,33.0,1.6
COc1ccc(Nc2ncc3c(n2)CCN(Cc2cccc(C)c2)C3)c(OC)c1,9.4,-8.3
CCC(C)C(NS(=O)(=O)c1ccc(C)cc1)C(=O)NCC(OC)OC (stereo not drawn),-7.0,-4.6
COc1ncccc1CNC(=O)NCc1cccc(F)c1,-4.7,-0.1
O=[N+]([O-])c1cc(C(F)(F)F)cc([N+](=O)[O-])c1N1CCCCC1,24.0,-2.0
O=C(Nc1ccccc1OC(F)(F)F)c1cn2c(n1)CCCC2,6.7,-4.7
CCN1CCc2c(sc(NC(=O)c3ccnn3C)c2C(N)=O)C1,-7.1,0.0
O=[N+]([O-])c1ccc(OC2=C(c3ccccc3)N3CCN=C3S2)cc1,33.0,-2.4
O=C1CCCC2=C1C(c1cccc([N+](=O)[O-])c1)Nc1ccc(C(=O)c3ccccc3)cc1N2 (stereo not drawn),56.4*,-8.5
Cc1cc(C)c(S(=O)(=O)NCCn2c(C)cc3ccccc32)c(C)c1,62.0*,6.5
CC12CCC3C(CCC4CCCCC43C)C1CC(c1nc3ccccc3[nH]1)=C2O (stereo not drawn),-1.0,-1.0
O=c1oc(=O)n(Cc2ccc(Cl)c(Cl)c2)c2ccccc12,99.0*,-3.1
Cc1cc(C2CCCN2Cc2ccc(F)c(F)c2)no1 (stereo not drawn),-13.4,0.9
CC(=O)C1=C(C)NC(SCC(=O)c2ccc([N+](=O)[O-])cc2)=C(C#N)C1c1cccc(C)c1 (stereo not drawn),63.5*,0.7
O=C(CSCc1ccccc1)N1CCN(c2ccc(-c3cccs3)nn2)CC1,7.6,-20.9
Cc1ccc(NC(=O)C2CC(=O)N(CCc3c[nH]c4ccc(C)cc34)C2)c(C)c1 (stereo not drawn),25.3,3.2
CC1(C)CC(=O)C2=C(C1)N=C1c3ccccc3C(=O)C1C2c1ccc([N+](=O)[O-])cc1 (stereo not drawn),35.0,-3.2
COc1ccccc1NC(=O)c1cc2c(n1C)CCN(Cc1ccc(F)cc1)C2,63.3*,-1.7
CCN(CC)CCN1C(=O)C(O)=C(C(C)=O)C1c1ccc([N+](=O)[O-])cc1 (stereo not drawn),-3.8,8.6
O=C(COc1ccc2c(c1)C(=O)CC2)Nc1ccon1,-7.4,-2.8
CCOc1ccc(Nc2nc(-c3ccccn3)cs2)cc1,99.0*,-3.0
Cc1ccccc1Nc1nc(-c2c(C)nc3sccn23)cs1,56.0*,-3.8
Cc1noc(C)c1Cn1ccc2ccn(CCN(C)C)c2c1=O,-1.5,-3.6
SMILES,mHTT CaM bind,Pf apPOL inh
COc1ccc(NC(=O)c2c(-c3c(Cl)cccc3Cl)noc2C)c([N+](=O)[O-])c1,52.6*,11.4
Cc1cccc(-c2nccc(C3CCCN(C(=O)C(C)(C)C)C3)n2)c1 (stereo not drawn),5.1,-1.7
COc1ccc(CNc2ccccc2SC)cc1OC,15.1,2.7
CC(NC(=O)c1cn2c(n1)CSCC2)c1ccc(F)cc1 (stereo not drawn),92.7*,-6.4
Cc1ccc(N2NC(=O)/C(=C\c3cccc([N+](=O)[O-])c3)C2=O)cc1Cl,77.0*,0.1
O=C(O)C1C2C=CC(C2)C1C(=O)Nc1cccnc1 (stereo not drawn),-5.0,-12.2
O=C(O)Cc1c[nH]c2ccccc12,9.7,-0.6
CCCSc1nnc2n(-c3ccccc3)c(=O)c3c(C)c(C)sc3n12,-5.0,3.7
COC(=O)c1cnc2nc(C)ccc2c1Nc1cccc(Br)c1,14.5,-19.3
CN(C)CCCN(C(=O)c1cccc(C(F)(F)F)c1)c1nc2ccc(F)cc2s1,54.7*,-9.2
CC(=Cc1ccccc1)C=C1SC(=S)N(CCC(=O)O)C1=O,14.4,-82.8
CCOc1ccc(C2(c3ccc(O)cc3)CCCCC2)cc1,85.7*,-2.4
c1ccc(Cn2cnnc2C2CCCN(Cc3ccccn3)C2)cc1 (stereo not drawn),93.5*,-26.5
COCCCNC(=O)C1CCN(Cc2cc3ccccc3n2Cc2ccc(F)cc2)CC1,52.6*,3.2
CCOc1ccc(OCCNC(=O)c2cccs2)cc1,-18.0,-8.7
Cc1cccc(NC(c2ccc(Cl)cc2)c2ccc3cccnc3c2O)n1 (stereo not drawn),98.0*,-12.0
